# Reference: PubChem BioAssay AID1508600 (Functional Genomics Laboratory (NCATS/FGL), 2020)
# Among all 53,000 sequences or so, about 3,700 (7%) were called active. Shown is part of a subset that was picked to be rich in actives. A number with no mark means an inactive call.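 How the source made its calls: active means gene knockdowns whose robust z-score for IL-1 alpha signal is at least 2 or at most -2, so actives lie on both sides; inactive means the rest.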
# Assay: Components of the Cytosolic LPS Sensing Pathway: Gene Identification via Genome-wide siRNA Screen;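 further: robust z of the log signal after scaling to non-targeting control siRNA wells of the plate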
# Details: RAW264.7 macrophages, IL-1a HTRF, actives lie on both sides, screened at 100 nM (by protocol), cells primed 5 h with Pam3CSK4 first
# Method in brief: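 Cells (RAW264.7, 1×10^4 per well) were transfected with siRNA at 100 nM and cultured 48h at 37 degrees C. Pam3CSK4 was added for 5 hours; LipidA transfection followed for 24 hour. IL-1a was then measured by HTRF.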
row,Sequence,z-score
1,CGGUCCUGAAUGAUCCUACTT against Gp2,0.969
2,GGUUGGAUACUCGUCUUCATT against Olfr421-ps1,1.16
3,CCUUGUGAUGUUUAAAGACTT against Abcg1,0.293
4,GGUGAAAUGAGAAUACUUGTT against Erap1,1.07
5,CUUACCACCCUGAGUUUCATT against Olfr1066,-3.2 (active)
6,GGAGCUACUGUACCUUGCUTT against Ncapg2,-1.29
7,GGAAGUCUAUGGUUUUUAGTT against Csnk2b,2.97 (active)
8,GGUUCCUCUUGUGAGUGCCTT against Gpr137b,-0.974
9,GGUAUGAGUACAAAUACUGTT against Tek,1.97
10,CCUGGUACAAUCAAACUGCTT against Rnf222,0.516
11,AUUACAAGGUUUGUGGAUATT against Gsdmc3,0.188
12,GGUCCACCUCAACAAGCUATT against Zfp536,2.57 (active)
13,GGAGACUUAUAACAUGUUUTT against Habp2,2.19 (active)
14,CGAAUGGCUAUCAGUGAGGTT against Tbc1d20,-1.04
15,GGUACAACAGACUAUGCAATT against Snai1,0.886
16,GCUCUGUUGGAAAGGUUUATT against Exosc6,0.0305
17,CCGACCCAAUUAAUGAUCATT against Tlcd2,-1.12
18,GCCAAGGUGGAAUUUUUGGTT against Gpx8,0.139
19,GGAUGAAAUUGUGUUAUCUTT against Snrk,-0.371
20,CGGGAAUAAGAUCUUUCUGTT against Zbtb22,1.43
21,GCUAUUCGUUUCUUAUAACTT against Slc19a3,0.83
22,GCUUCUGUCAUAAUGAUAUTT against Pramel6,-2.33 (active)
23,GCUUGUUGGUGGUCUCCUGTT against Spink7,-2.28 (active)
24,GGAAAUGAAGAAAAGUGACTT against Stk32a,-0.0588
25,GGUCAAAACAAAAGGAGGGTT against Ncf4,0.498
26,GGCCGAGAGUAUUUCUACATT against Efna5,-0.254
27,GAUCCGUUGGGAAAAGAACTT against Ssbp4,-0.881
28,GCAACAAGUCUGGAGACAATT against Pebp1,-0.595
29,GGAUCACUUUGACCACAACTT against Rab31,1.43
30,GGAGUGCAUGACUCAGCUUTT against Olfr926,-1.54
